In all, about 2,300 compounds went through this assay and about 1,000 (43%) were called active. So high a share suggests a set chosen from earlier hits. Some of the results follow. Entries with a potency or affinity are not part of this list. A number with no mark means an inactive call. No rule for the calls is given here.
assay: PhoP regulon inhibitor project modified counter assay, GFP fluorescence readout, dose response (AID 1985); details: S. Typhi, 4 h; series mostly up to 150 µM; inhibition: at the top concentration

Row | SMILES | inhibition
1 | CC1CCCN(C(=O)Cn2c(=O)oc3cc(S(=O)(=O)N4CCCCC4)ccc32)C1 (centres undefined) | -3.65%
2 | CCCOc1ccc(C2=CSC3=NCCN23)cc1Cl | 10.9%
3 | COc1ccc(CSCCN)cc1Cl | 5.75%
4 | c1ccn(-c2ccc(-c3ccn[nH]3)cc2)c1 | 2.06%
5 | O=C(NCc1ccco1)c1ccc2c(c1)N(Cc1ccccc1)CCS2 | -17.1%
6 | O=C1N/C(=C/c2ccc(N3CCOCC3)cc2)C(=O)N1Cc1ccc(F)cc1 | -4.52%
7 | CCOC(=O)c1c(CSC(=N)N)n(C)c2cc(Br)c(OC(C)=O)cc12 | -19%
8 | CCOC(=O)Cc1[nH]nc2c1C(c1ccoc1)C(C#N)=C(N)O2 (centres undefined) | 24.6%
9 | NC1=NC[C@H](Cc2ccc(O)cc2)N1CCc1cccc2ccccc12 | -33.5%
10 | COc1ccc(C(=O)Oc2cc(C(=S)N3CCOCC3)ccc2OC)cc1 | -4.19%
11 | COc1cc2c(cc1OC)CN(C(=O)CCCN1C(=O)c3ccccc3C1=O)CC2 | 11%
12 | CC(C)(C)n1nc2c(c1NC(=O)c1ccccc1)CS(=O)(=O)C2 | -6.62%
13 | Cc1ccc(C)c(OCC(=O)Nc2cccc(C(=O)O)c2)c1C | 26.7%
14 | Cc1cc(C)c[n+](CC(=O)c2ccc(NC(=O)c3ccccc3)cc2)c1 | 15%
15 | Cc1c(-c2ccccc2)[n+](=O)c2c(n1[O-])CCCC2 | 7.37%
16 | Cn1c(CCN2CCN(c3ccccn3)CC2)nc2cc(NC(=O)COc3ccccc3)ccc21 | 16.1%
17 | O=c1c2ccccc2nc2n1CCc1c-2[nH]c2ccccc12 | -12.2%
18 | COc1cc(/C=C(/C#N)C(=O)Nc2ccccc2)c(Br)cc1OCc1ccc(C(=O)O)cc1 | -2.34%
19 | CCC(=O)N1CCc2cc(S(=O)(=O)NCCCN3CCN(Cc4ccccc4)CC3)ccc21 | -4.18%
20 | CCNC(=S)Nc1cc(-c2ccc(Cl)cc2)[nH]n1 | -1.85%
21 | CCn1nnnc1SCC(=O)c1cc(Cl)ccc1OC | 4.28%
22 | CC1CCC(C(C)C)C(OC(=O)C[n+]2cc(-c3ccc(Cl)cc3)n3c2CCC3)C1 (centres undefined) | 35.1%
23 | CC1CCC(C(C)C)C(OC(=O)Cn2c(-c3ccc(Br)cc3)[n+](C)c3ccccc32)C1 (centres undefined) | -18.7%

Row | SMILES | inhibition
24 | COc1ccc(OC)c(C(=O)c2ccc(C(=O)O)cc2)c1 | 13.8%
25 | COC(=O)c1cn(C(=O)c2ccco2)c2ccccc12 | -16%
26 | COC(=O)c1ccc(OC(=O)c2cccnc2)cc1 | 14%
27 | COc1ccc(N(C(=O)c2cccnc2)S(=O)(=O)c2cccc([N+](=O)[O-])c2)cc1 | -6.79%
28 | Cc1ccc(NC2=C(Cl)C(=O)OC2OC(=O)c2ccco2)c(C)c1 (centres undefined) | 1.58%
29 | CCN(C1CCCCC1)S(=O)(=O)c1ccc(OC)c(C)c1 | 10.8%
30 | CSC1=NC2(C)CCCCC2C12C=CC(=O)C=C2 (centres undefined) | -12.5%
31 | COc1ccc(C(=O)CSc2nnc(-c3cnccn3)n2Cc2ccco2)cc1 | -8.62%
32 | Cc1cc(NC(=O)CSc2nnc(-c3cccnc3)n2N)no1 | 16.5%
33 | Cc1cc(C)c(CSc2ncnc3nc[nH]c23)c(C)c1 | -13.6%
34 | CC(=O)c1ccc(NC(=S)NC(NC(=O)c2ccco2)C(Cl)(Cl)Cl)cc1 (centres undefined) | 26.9%
35 | Cc1nc2ccc(NC(=O)c3cccc(C(F)(F)F)c3)cc2o1 | -0.54%
36 | Cn1cnc2cc(NC(=O)c3cccs3)ccc21 | 25.2%
37 | O=C(Nc1ccc2c(c1)nc1n2CCN(Cc2ccccc2)C1)c1cccs1 | -10.1%
38 | Cc1nn(-c2nc3ccccc3[nH]2)c(N)c1-c1ccccc1 | 5.82%
39 | N#CC(C(=O)C12CC3CC(CC(C3)C1)C2)c1nc2ccccc2[nH]1 (centres undefined) | -23.9%
40 | c1ccc(N2CCN(c3nc4ccccc4[nH]3)CC2)nc1 | 23.3% [at 75 µM]
41 | COc1ccc(NC(=O)Cn2c(=O)oc3cc(S(=O)(=O)N4CCCC4)ccc32)c(OC)c1 | -6.13%
42 | COc1cc(CNC(=O)CCC(=O)N2C[C@H]3C[C@H](C2)c2cccc(=O)n2C3)cc(OC)c1OC | -15.7%
43 | CC(C)c1ccc(NC(=O)CSc2nnc(-c3ccccn3)n2C)cc1 | 1.9%
44 | Cc1ccc(/C=N/NC(=O)CSc2nc3ccccc3n2C)s1 | 7.39%
45 | COc1ccccc1C(=O)NNC1=C(C(=O)C(F)(F)F)CCC1 | 22%
46 | COc1nc(N(C#N)CC(N)=O)nc(N2CCCC2)n1 | -14.6%

Row | SMILES | inhibition
47 | CC1CCN(CC(CS(=O)(=O)c2ccc([N+](=O)[O-])cc2)N2CCC(C)CC2)CC1 (centres undefined) | -27.2%
48 | O=c1c2cnn(-c3ccccc3)c2ncn1CCc1ccccc1 | 16.9%
49 | COc1cccc(-c2nc(CS(=O)CC(=O)NCCCOC(C)C)c(C)o2)c1 (centres undefined) | -17.2%
50 | Cc1ccsc1/C=N/NC(=O)c1ccncc1 | 3.21%
51 | O=C(N/N=C/c1ccc(N2CCCC2)c([N+](=O)[O-])c1)c1cccnc1 | 19.8%
52 | Cc1cc(C)n(-c2nc3ccccc3nc2N2CCN(C(=O)c3ccc(F)cc3)CC2)n1 | -26.8%
53 | CSc1nnc(-c2cccc(NC(=S)NN)c2)o1 | -45.2%
54 | Cc1cccc(-n2ccnc2CN2CCN(C3CCCC3)C(CCO)C2)c1 (centres undefined) | 5.03%
55 | C[N+](C)(CCCCCC[N+](C)(C)CCCN1C(=O)c2cccc3cccc(c23)C1=O)CCCN1C(=O)c2cccc3cccc(c23)C1=O | 15.2%
56 | O=C(c1ccccc1F)N1C(=O)c2cccc3cccc1c23 | 1.1%
57 | Cc1ccc(-c2[nH]ncc2/C=N/n2c(C)nc3ccccc3c2=O)cc1 | 24.4%
58 | Cc1ccc(/C=N/n2c(C)nc3ccccc3c2=O)s1 | -5.95%
59 | CCc1ccccc1NC(=O)c1onc(C)c1Cl | -34.5%
60 | Cc1onc(-c2ccccc2Cl)c1C(=O)NNC(=O)C1CCN(Cc2ccccc2)CC1 | -13.4%
61 | CCCN(CCC)CCNC(=O)C1CCN(Cc2nc(-c3ccc(Cl)cc3)oc2C)CC1 | 29.4%
62 | O=C(/C=C/c1ccccc1)OCc1cnc(Cl)s1 | -4.85%
63 | O=C(/C=C/c1ccccc1)NC(=S)N1CCSCC1 | -10.6%
64 | COC(=O)c1cc2nc(-c3ccccc3)cc(C)n2n1 | 14.7%
65 | CCC(C)n1c(SCC(=O)NCc2ccco2)nnc1-c1cccc(S(=O)(=O)N2CCOCC2)c1 (centres undefined) | 15.2%
66 | COC(=O)c1ccccc1NC(=O)CSc1ncn[nH]1 | -15.8%
67 | CSc1cccc(NC(=O)/C=C/c2ccco2)c1 | 23.1%
68 | COc1cccc(C(=O)Nc2cccc(SC)c2)c1 | 8.22%
69 | Cc1ccc(-c2c[n+](Cc3ccc(Cl)c(Cl)c3)c3n2CCC3)cc1 | -16.3%

Row | SMILES | inhibition
70 | CC1CCCC(NC(=O)COC(=O)Cc2c[nH]c3ccccc23)C1C (centres undefined) | -10.8%
71 | CCC(=O)Nc1nc(C)c(C(=O)N2CCCCC2)s1 | 8.55%
72 | O=C(N/N=C/c1cccnc1)c1ccc(F)cc1 | 2.11%
73 | CC(/C=C\c1cccnc1)=C/C(=O)O | 1.58%
74 | Cc1ccc(C(C)C)c(OCCNC(=O)c2ccccc2O)c1 | 29.6%
75 | O=C(Nc1ncccc1O)c1c(O)c2ccccc2[nH]c1=O | 17.4%
76 | CCC(Sc1nccn1C)C(=O)Nc1nnc(C)s1 (centres undefined) | -7.61%
77 | OCCN1CCN(Cc2cc(Cl)c3cccnc3c2O)CC1 | 39.2%
78 | Cc1ccc(-c2noc(CN3CCCCC3)n2)cc1 | -29.6%
79 | Cc1nc(N2CCOCC2)c2c(C)c(C(=O)Nc3ccccc3C(F)(F)F)sc2n1 | 21.2%
80 | O=c1c2ccccc2nc(COc2ccccc2)n1/N=C/c1ccc(O)cc1O | 15.7%
81 | CCn1c(SCC(=O)Nc2oc(-c3ccccc3)c(-c3ccccc3)c2C#N)nnc1-c1ccco1 | 30%
82 | CCCC(CCC)C(=O)NCCN1CCOCC1 | -18.2%
83 | COc1cccc(-c2ccc(SCc3ccccn3)nn2)c1 | -17.4%
84 | Fc1ccc(/C=N/Nc2nc3ccccc3[nH]2)cc1F | 21.8%
85 | CC1CCN(CCOCCOc2ccc(Br)cc2Cl)CC1 | 21.5%
86 | COC(=O)c1cc2sccc2n1Cc1nc(-c2ccc(OC)cc2)oc1C | -9.46%
87 | Oc1c(CN2CCN(c3ccccn3)CC2)cc(Cl)c2cccnc12 | 6.65%
88 | Cc1cc2cc(CNC(=O)C(C)Oc3ccccc3)ccc2n1C (centres undefined) | -17.3%
89 | CNCCCC1c2ccccc2C=Cc2ccccc21 | 37.2%
90 | COc1cc(OC)c(C2CC(=O)N3CN(c4ccccc4)CSC3=C2C#N)cc1OC (centres undefined) | 0.55%
91 | COc1ccccc1-c1nc(C(F)(F)F)c(OC)o1 | -6.77%
92 | Cc1nc(C)c(-c2ccc(SCc3ccccc3F)nn2)s1 | -17.5%

Row | SMILES | inhibition
93 | NC(=O)c1cc(S(=O)(=O)Nc2cccc(F)c2)co1 | 23.2%
94 | COc1ccc(C(=O)N/N=C/c2cccnc2)cc1 | 32.4%
95 | Cc1c(/C=N/NC(=O)c2sc3ccccc3c2Cl)cnn1C | 12.1%
96 | O=C(NC1=NCCS1)c1cccc2ccccc12 | -30.7%
97 | CCn1ncc(/C=N\NC(=O)c2csc3ccccc23)c1C | -13.8%
98 | O=C(NC1CC1)C1CCN(C2CCN(C(=O)Cc3ccc(F)cc3)CC2)CC1 | -0.34%
99 | CN1C(=O)N2CN(C3CCCCC3)CN3C(=O)N(C)C1C23 (centres undefined) | 26.2%
100 | CCn1nccc1C(=O)Nc1cc(Cl)cc(Cl)c1 | 14.2%
101 | O=C(C[n+]1cn(C(F)F)c2ccccc21)c1ccc(Br)cc1 | -42.7%
102 | COc1ccc(C(=O)N2CCN(C(=O)Cc3ccccc3)CC2)cc1OC | -8.35%
103 | CCOC(=O)N1CCN(CC(=O)Nc2ccc(F)cc2F)CC1 | -11%
104 | O=C(CCN1CCN(c2ccccc2)CC1)c1ccc(Cl)cc1 | 27%
105 | CCOC(=O)N1CCN(CCC(=O)c2ccc(Br)cc2)CC1 | 36.8%
106 | O=C(c1cccs1)N1CCC(N2CCN(c3ccccc3)CC2)CC1 | 0.94%
107 | O=C(CCN1CCC(c2ccccc2)C1)c1ccc2c(c1)OCCO2 (centres undefined) | -0.06%
108 | O=c1[nH]n(-c2ccccc2)c(=O)c2ccccc12 | 25.6%
109 | CCOc1ccc(S(=O)(=O)N2CCC(C(=O)NCCN3CCOCC3)CC2)cc1C | 10.5%
110 | O=c1c2ccccc2ncn1Cc1ccc(Cl)cc1 | -17.5%
111 | CC(=O)C1=C(O)C(=O)N(CCN2CCOCC2)C1c1ccccc1 (centres undefined) | 6.14%
112 | CCc1ccc(C(=O)CC2(O)C(=O)N(CN3CCOCC3)c3ccccc32)cc1 (centres undefined) | 19.9%
113 | CCC[C@H](CN[C@@H](CNC)[C@H](C)CC)NCCc1cc(C(F)(F)F)cc(C(F)(F)F)c1 | -3.97%
114 | O=C(COC(=O)/C=C/c1cccc(C(F)(F)F)c1)NCc1ccccc1 | -28.6%

From PubChem BioAssay AID1985 (Southern Research Specialized Biocontainment Screening …, 2009)
